In all, about 300,000 compounds went through this assay and about 1,700 (0.57%) were called active. Roughly 2% stayed inconclusive and do not appear here.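 How the source made its calls: active means growth inhibition above about 58% in most replicates (limit read from the data, passing the limit was not always enough); inconclusive means exactly half the replicates above a set limit; inactive means most replicates below a set limit.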 The sample as a whole holds a higher share of actives than the screen did.
Experiment: Candida growth reduction under fluconazole – CaCi-2 strain, Alamar Blue fluorescence, primary screen (AID 1979);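 further: all wells also contain fluconazole at 8 µg/ml as a sub-toxic cotreatment; 0% = median of DMSO wells and 100% = median of geldanamycin control wells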
Settings: C. albicans CaCi-2 (fluconazole-resistant clinical isolate) + fluconazole, 48 h, active compounds read high, concentration not given here

Growth inhibition, active:
Cc1ccc(N/N=C2\COC(C)(C)CC2=O)cc1 101%
CN(/C(=N/S(=O)(=O)c1cccs1)c1ccccc1)c1ccc(O)cc1 117%
Cc1oc2c(F)c(F)c(F)c(F)c2c1S(=O)(=O)Nc1cccc(C(F)(F)F)c1 84.7%
CCCCC(=O)NNC(=S)NC(=O)C(c1ccccc1)c1ccccc1 107%
COC(=O)Cc1cc(=O)n(-c2nc3ccccc3s2)[nH]1 93.5%
Cc1ccc(NC(=O)c2sc3nc(N)c(C#N)cc3c2N)cc1 88.6%
CCOC(=O)c1c(-c2ccccc2)oc2cc(Br)c(O)c(C=O)c12 99.6%
Cc1cc(Cl)ccc1NNC(=O)c1snnc1C 85.6%
CC1CCCCN1S(=O)(=O)c1ccc(C(=O)Nc2nnc(-c3cccs3)o2)cc1 (configuration not stated) 95.4%
Oc1ccc(Br)cc1/C=N/Nc1ccccn1 106%
CCOc1ccc(-n2c(O)c(/C=N/Nc3nc(C)cc(C)n3)c3ccccc3c2=O)cc1 113%
O=C(N/N=C/c1sc(N2CCCCC2)nc1-c1cccs1)c1cccnc1 94.5%
NC(=O)COc1ccc2c3c(c(=O)oc2c1)CCCCC3 122%
Cc1ccc(Nc2nc(CSc3nnc(-c4ccncc4)n3-c3ccccc3C)cs2)cc1 113%

Growth inhibition, inactive:
CC1CCCN(S(=O)(=O)c2ccc(C(=O)Nc3nnc(-c4ccncc4)o3)cc2)C1 (configuration not stated) 18.1%
CCn1c(=O)c([N+](=O)[O-])c(NCc2ccc3c(c2)OCO3)c2ccccc21 18.7%
CCC(C)N(C(=O)COC(=O)c1nc(Cl)ccc1Cl)C1CCS(=O)(=O)C1 (configuration not stated) -0.955%
O=S(=O)(c1ccccc1)N1CCc2ccccc21 -2.11%
O=C(COC(=O)c1ncc(Cl)c(Cl)c1Cl)NC1CCS(=O)(=O)C1 (configuration not stated) -0.837%
O=C1CCCCC1Sc1ccc(Cl)cc1[N+](=O)[O-] (configuration not stated) -3.28%
O=C(Nc1cccc(-c2nc3ccccc3[nH]2)c1)c1ccc(C(=O)Nc2cccc(-c3nc4ccccc4[nH]3)c2)cc1 -12.9%
CN(CC(=O)Nc1cccc(F)c1)C(=O)C1CC(=O)N(CCc2ccccc2)C1 (configuration not stated) -9.09%
COc1ccc(C(=O)NCCCN2CCOCC2)cc1Br -0.331%
COc1ccc(-c2cc(=O)oc3cc(OC(C)C(=O)NCC4CCC(C(=O)O)CC4)ccc23)cc1 (configuration not stated) -4.33%
Nc1cc(N)nc(SCc2ccc(Cl)cc2)n1 12.7%
CCN1C(=O)[C@H]2[C@@H](c3ccc(-c4ccc(OC)cc4)cc3)N[C@@](Cc3ccccc3)(C(=O)OC)[C@H]2C1=O 3.17%
CCOc1cc(N2CCOCC2)c(OCC)cc1NC(=O)COc1cccc(Cl)c1 18.5%
C/C(=N\NC(=O)CC(C)C)c1c(C(F)(F)F)[nH]n(-c2nc3ccccc3s2)c1=O 8.15%
COc1ccccc1OCc1ccc(C(=O)NC(C)c2ccccc2)o1 (configuration not stated) -11.7%
CC1CN(S(=O)(=O)c2ccccc2)C(C)CN1S(=O)(=O)c1ccccc1 (configuration not stated) 3.32%
CCCCN(C(=O)CSCC(=O)Nc1ccc(OC)cc1)c1c(N)n(CCC)c(=O)[nH]c1=O -2.57%
CC(OC(=O)CCC(=O)c1ccccc1)C(=O)Nc1ccc(F)cc1 (configuration not stated) -2.1%
O=C1c2ccccc2C(=O)c2c1cccc2N1CCN(C/C=C/c2ccccc2)CC1 8.05%
CSc1nsc(SCC(=O)Nc2cc(C(=O)O)ccc2C)n1 17.7%
CC(=O)c1cnc(SCCN2C(=O)c3ccccc3C2=O)nc1C -3.43%
CN(C(=O)COC(=O)CNC(=O)C12CC3CC(CC(C3)C1)C2)c1ccccc1 -17.2%
Cn1c(N2CCOCC2)c(C=O)c2ccccc21 -1.88%
Cc1ccc(N2CC(C(=O)Nc3cc(Cl)ccc3-n3cncn3)CC2=O)cc1 (configuration not stated) -4.63%
COc1ccccc1N1CCN(C(=O)c2cc(=O)c3cc(C)cc(C)c3o2)CC1 4.61%
O=C(c1ccc(Cl)s1)N(Cc1nnc(-c2ccccc2Cl)o1)C1CC1 -12.7%
CCN(CC(=O)Nc1cc(Cl)ccc1C)C(=O)Cn1c(=O)cnc2ccccc21 -1.02%
COc1cccc(C(=O)NNC(=O)/C=C/c2ccccc2)c1 -14.4%
CCOC(=O)c1[nH]ncc1CN1CCCC(C(=O)c2ccc(OC)cc2C)C1 (configuration not stated) -8.68%
COc1ccc(CCNc2cc(N3CCN(C(=O)c4ccccc4OC)CC3)ccc2[N+](=O)[O-])cc1OC -7.13%
CSc1ccccc1NC(=O)C(C)N1C(=O)c2ccccc2S1(=O)=O (configuration not stated) 2.61%
O=C(Nc1nc(-c2ccco2)c(-c2ccco2)s1)c1ccco1 -0.652%
COc1ccc2oc(C(=O)OCC(=O)N(CC(C)C)c3c(N)n(Cc4ccccc4)c(=O)[nH]c3=O)c(C)c2c1 5.5%
COc1cc(/C=C/C(=O)O)cc(S(=O)(=O)Nc2ccccc2C(=O)NCCc2ccccc2)c1OC -0.0595%
O=c1[nH]c(/C=C/c2cccc(Br)c2)nc2ccccc12 3.62%
O=C(Nc1cc(Cl)ccc1N1CCOCC1)c1ccc(N2CCCC2=O)cc1 4%
Cc1cccc(NS(=O)(=O)c2ccc(C(=O)NCC(C)(C)N3CCOCC3)cc2)c1C -3.65%
O=C(OCCOCn1cc(Br)c(=O)[nH]c1=O)c1ccccc1 -9.14%
CCOC(=O)c1c(C)[nH]c(C(=O)OCC(=O)N2CCCC2=O)c1C -3.16%
Cc1ccc(N(C(=O)CNC(=O)c2ccco2)C(C(=O)NC2CCCC2)c2ccncc2)cc1 (configuration not stated) -17%
OC(CNCCc1ccc(Cl)cc1Cl)COc1ccccc1 (configuration not stated) 7.1%
COc1ccc(N(C(=O)c2ccc(C)cc2)S(=O)(=O)c2cccs2)cc1 4.35%
Cc1ccc(NS(=O)(=O)c2ccc(C)c(NC(=O)COc3ccc4ccccc4c3)c2)c(C)c1 31.8%
CCNS(=O)(=O)c1ccc(NC(=O)Nc2cccc(C(F)(F)F)c2)cc1 -8.1%
CCOC(=O)C1=C(c2ccccc2)NC(=O)NC1c1cc(OCC)c(O)c([N+](=O)[O-])c1 (configuration not stated) 38%
CC1CC2=C(CC1/C=N/NC(N)=S)C(C)(C)CCC2 (configuration not stated) 26.2%
N#Cc1cccc(OC(=O)c2ccc3c(=O)n4c(nc3c2)CCC4)c1 6.7%
CS(=O)(=O)c1ccc(Cl)c(NC(=O)COC(=O)c2cccc(S(=O)(=O)N3CCCC3)c2)c1 -1.03%
COc1cc(/C=N/NC(=O)c2cc(-c3ccccc3C)nc3ccccc23)cc(OC)c1O 32.7%
CCOc1ccc(-c2cc(C(=O)N/N=C/c3ccc(O)cc3)c3ccccc3n2)cc1 10.7%
O=[N+]([O-])c1ccc(N/N=C/c2ccccc2)cc1 -28.5%
COc1ccc2nc(N3CCN(C(=O)c4ccc([N+](=O)[O-])o4)CC3)sc2c1 13.6%
O=c1c(-c2cccc(Cl)c2)c[nH]n1-c1ccccc1 0.955%
CCOC(=O)c1c(-c2ccccc2)oc2cc(Br)c(O)cc12 15.1%
COc1ccc(NC(=O)c2cc(-c3ccc(C)cc3)on2)cc1 2.77%
Cc1nc2ccccn2c(=O)c1NC(=O)c1cccs1 0.647%
COc1ccc(N(C(=O)CNC(=O)c2ccco2)C(C(=O)NCC2CCCO2)c2ccccc2)cc1Cl (configuration not stated) 7.7%
COc1ccc(/C=C(/NC(=O)c2ccc(C)cc2)c2nc3ccccc3[nH]2)cc1OC 23.2%
COc1cccc(CC(=O)Nc2nc(-c3ccc(OC)c(OC)c3)cs2)c1 -0.204%
Cc1cccc(N(Cc2ccccc2)C(=O)c2cc(S(=O)(=O)N3CCOCC3)ccc2F)c1 -1.4%
Cc1ccccc1-n1c(SCC(=O)NCc2cccs2)nnc1-c1ccncc1 8.03%
COc1ccc(/C=N/Nc2ncnc3sc4c(c23)CCCC4)cc1O 18.5%
Cc1ccc(-n2c(SCC(=O)N3c4ccccc4Sc4ccccc43)nnc2-c2ccncc2)cc1 -22.2%
